# RecA intein inh: inhibitors of M. tuberculosis RecA intein splicing. cell-free RecA intein splicing, fluorescence. inhibition, % (no concentration beside the values). hit rate 0.75% among 290,000; in the data active = inhibition above about 30%;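 also: 0% = vehicle wells and 100% = reference inhibitor control wells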
# Rv3671c protease: Rv3671c (M. tuberculosis) protease inhibition; P9WHR9; inhibition, % at 5.96 µM; hit rate 0.048% among 320,000; AID 2606; in the data active = inhibition above about 38%;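 also: extracellular domain of Rv3671c used as enzyme; 0% = enzyme with DMSO and 100% = no enzyme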
# FBA Mtb inh: inhibitors of M. tuberculosis fructose-bisphosphate aldolase. P9WQA3. purified M. tuberculosis FBA, fluorescence read-out. inhibition, % at 1 µM. hit rate 2.3% among 360,000; in the data active = inhibition above about 27%;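 also: 0% = vehicle and 100% = reference inhibitor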
# UGM FP inh: inhibitors of M. tuberculosis UDP-galactopyranose mutase; inhibition, % at 10 µM; P9WIQ1; hit rate 0.06% among 320,000; purified UGM, fluorescence polarization probe displacement; in the data active = inhibition above about 10%, passing the limit was not always enough
# Target sequence (P9WIQ1 whole entry, looked up): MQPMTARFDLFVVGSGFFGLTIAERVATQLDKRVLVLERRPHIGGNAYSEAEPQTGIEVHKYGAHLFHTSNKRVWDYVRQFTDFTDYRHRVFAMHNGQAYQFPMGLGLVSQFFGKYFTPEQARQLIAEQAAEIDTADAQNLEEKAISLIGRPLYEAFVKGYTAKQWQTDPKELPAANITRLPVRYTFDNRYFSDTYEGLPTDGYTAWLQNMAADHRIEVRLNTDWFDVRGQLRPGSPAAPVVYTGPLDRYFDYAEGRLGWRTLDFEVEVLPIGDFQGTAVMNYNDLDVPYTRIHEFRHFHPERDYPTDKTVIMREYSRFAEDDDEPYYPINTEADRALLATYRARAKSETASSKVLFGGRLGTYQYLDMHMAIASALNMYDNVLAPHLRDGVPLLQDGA
# Mtb bLac sens: beta-lactam sensitization of Mtb H37Rv; M. tuberculosis H37Rv growth with meropenem, percent inhibition; inhibition, % at 25 µM; hit rate 0.27% among 330,000; call rule not given here;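 also: growth measured after seven days incubation then overnight dye step; 0% = bacteria only wells and 100% = bacteria with antibiotic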
# GDH-TPI inh: counter-screen for M. tuberculosis FBA inhibitors: GDH-TPI coupled enzymes; GDH-TPI coupled enzyme counterscreen, NADH absorbance; inhibition, % at 4.8 µM; hit rate 1.2% among 360,000; AID 588335; in the data active = inhibition above about 30%;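 also: 0% = DMSO wells and 100% = wells lacking the enzyme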
# Starred values were filed as active, the others as inactive; ? = inconclusive; nt = no result shown; + = active, no number. Sampled rows, rich in hits. Any-hit rate of the full collection: about 4%.
SMILES,RecA intein inh,Rv3671c protease,FBA Mtb inh,UGM FP inh,Mtb bLac sens,GDH-TPI inh
CCOc1ccc(N2C(=O)S/C(=C\c3cc(OC)c(OC)c(OC)c3)C2=O)cc1,0,6,0,-1,1,8
CCOc1ccc(OCCC(=O)OCC(=O)N2CCN(S(=O)(=O)c3ccc(Cl)cc3)CC2)cc1,-4,-3,0,0,-6,-1
O=C(N/N=C/c1ccc[nH]1)c1ccc(Cl)cc1,4,5,-1,-1,50,39*
Cc1[nH]nc2c1C(c1ccc(-c3ccccc3C#N)o1)C(C#N)=C(N)O2 (stereo unspecified),65*,-17,-1,3,-2,4
C1=C(c2ccco2)N2CCN=C2S1,-2,-1,2,1,-4,1
C(=N\n1cnnc1)/c1cccn1-c1ccccc1,-1,-4,-4,-1,-5,32*
COc1ccc(CN2CCc3c([nH]c4ccccc34)C2)cc1Br,nt,3,11,-1,-6,43*
CC(C)(Oc1ccc(Cl)cc1)C(=O)NC1=NN(c2ccccc2)C(=O)C1,12,-4,1,0,3,10
O=C(Nc1ccc(-c2cc3ccccc3oc2=O)c(Cl)c1)c1cccnc1,1,-52,4,-4,-8,20
N#C/C(=C\C=C\c1ccccc1)c1nc(-c2ccc3c(c2)OCO3)cs1,-3,1,2,20*,56,14
COc1ccccc1NC(=O)/C(=C/c1cccs1)NC(=O)c1ccco1,1,-1,-3,1,-5,19
Cc1nc(S/C(=C/c2ccc(OCc3ccc(C(=O)O)cc3)cc2)C(=O)O)n[nH]1,1,3,4,5,-2,31*
CCCCC(=O)Nc1ncc2c(n1)CC(C)(C)CC2=O,0,-4,147*,4,-7,-5
COc1ccc(CN(CC(=O)NCc2ccc(F)cc2)C(=O)CCC(=O)Nc2ccccn2)cc1,0,-2,1,-4,-2,-1
O=C(N[C@@H](Cc1ccccc1)C(=O)N1CCC2(CC1)NCCc1[nH]cnc12)c1cccc(F)c1,7,3,1,-1,3,-5
CC(=O)c1ccc(NC(=S)NNC(=O)c2ccncc2)cc1,1,-8,1,-1,97,32*
Cc1c(CCC(=O)O)c(=O)oc2cc(OCc3ccccc3F)ccc12,-4,-8,121*,-2,-9,18
COc1ccc(/C=N/Nc2nc(=O)[nH]nc2C)cc1OC,0,7,3,0,-11,48*
CN(c1ccccc1)c1ccc(/C=C(\CCC(=O)O)c2nc3ccccc3s2)cc1[N+](=O)[O-],7,-3,0,3,-3,23
CC(/C=C1\SC(=S)N(CCCC(=O)Nc2ccc(C(=O)O)c(O)c2)C1=O)=C\c1ccccc1,25,-14,nt,1,13,nt
N#Cc1ccc(OCc2noc(-c3ccsc3)n2)cc1,1,-4,-1,-1,-3,-7
O=C(CSc1nc(=O)n(CCN2CCOCC2)c2c1CCCC2)Nc1ccc(F)cc1F,3,0,4,-1,-6,7
CN1CC2(Cc3c1ccc1ccccc31)C(=O)OC(C)(C)OC2=O,-20,4,+,1,?,7
S=c1[nH]nc(-c2cc3c(s2)-c2ccccc2CC3)o1,-97,1,+,-1,44,22
COc1cc2c(cc1OC)C(C)=NCC2,-1,-6,+,-2,-3,0
SMILES,RecA intein inh,Rv3671c protease,FBA Mtb inh,UGM FP inh,Mtb bLac sens,GDH-TPI inh
O=C(CCN1C(=O)/C(=C\c2ccccc2)SC1=S)Nc1ccc(C(=O)O)cc1,7,-18,-1,0,-3,5
Cc1noc(NS(=O)(=O)c2ccc(NC(=O)c3ccc(N(C)C)cc3)cc2)c1C,nt,2,3,0,25,32*
CC(NC(=O)c1ccc(=O)oc1)c1ccccc1 (stereo unspecified),-2,8,0,2,-7,59*
Cc1cccc(-c2nnc(NC(=O)c3ccco3)s2)c1,0,-1,2,0,-7,34*
Cc1cccc(-n2c(O)c(C=NC3CCS(=O)(=O)C3)c3ccccc3c2=O)c1C (stereo unspecified),-2,-1,2,1,-1,31*
Cc1ccccc1Nc1c([N+](=O)[O-])cncc1[N+](=O)[O-],15,6,-2,0,22,13
Cc1c(NC(=S)N/N=C/c2ccc([N+](=O)[O-])cc2O)c(=O)n(-c2ccccc2)n1C,-5,23,-12,1,4,48*
O=C1NC(c2ccc(-c3ccccc3[N+](=O)[O-])o2)C(C(=O)c2ccc(F)cc2)C(O)(C(F)(F)F)N1 (stereo unspecified),83*,-34,0,1,14,7
Cc1[nH]n(-c2ccccc2)c(=O)c1/C=N/N1CCOCC1,46*,-5,-3,5,-3,6
Cc1ccc(NC(=O)c2cc(-c3ccccc3)nn2-c2ccccc2)cc1,1,-9,0,-2,13,11
O=C(Nc1ccc(F)cc1)c1nn(-c2ccccc2)c(=O)cc1Cl,31*,nt,1,nt,nt,6
Cc1ccn(CC(=O)N/N=C/c2cc([N+](=O)[O-])ccc2O)n1,-3,3,-11,0,8,49*
COc1ccc(CCNc2oc(COc3ccc(Br)cc3)nc2C#N)cc1OC,10,2,2,-1,0,-1
CCC(Oc1ccccc1)C(=O)NCCCN1CCOCC1 (stereo unspecified),-1,3,5,4,-19,2
CCOC(=O)c1[nH]c2ccc(F)cc2c1NC(=O)c1cc(OC)c(OC)c(OC)c1,-2,-4,5,4,-10,-2
CCOC(=O)c1csc(NC(=O)c2cc3ccccc3o2)n1,nt,-37,-1,-1,3,43*
CC1(C)CC(=O)C2=C(C1)Nc1ccccc1NC2c1ccc2c(c1)OCO2 (stereo unspecified),-2,0,0,3,-9,41*
CCN=c1scc(-c2ccco2)n1/N=C/c1ccc(OC)c(O)c1,3,8,-1,-1,98,32*
COc1ccc(-c2cc(C(=O)O)c3c(C)nn(-c4ccccn4)c3n2)cc1,-5,4,nt,nt,8,nt
O=c1[nH]c(=S)n(C2CCCCC2)c(O)c1C=NCCN1CCOCC1,-1,0,-7,1,11,45*
COc1ccc(-c2nn(C)c3sc(C(=O)NCc4ccco4)cc23)cc1OC,3,-99,-1,0,21,9
Cc1cccn2c(=O)c3cc(S(=O)(=O)c4ccccc4)c(=N)n(Cc4ccco4)c3nc12,-217,-5,21,5,-10,6
CCCSc1cc(NCCOC(C)=O)c([N+](=O)[O-])c2nonc12,8,-1,0,0,26,8

# From PubChem
